Vaccinia Venus: qHTS for Stage-Specific Inhibitors of Vaccinia Orthopoxvirus: Venus Reporter Primary qHTS | Vaccinia virus Venus reporter expression, fluorescence | Potency, µM (titrated, usually from 36.5 µM), actives largely listed as inhibitors | hit rate 0.46% among 330,000 | AID 720580, 2013; calls by dose curve; tested in A549 cells; also: nearly all actives have a fitted effect of over 30% in size
AmpC inh no detg: qHTS Inhibitors of AmpC Beta-Lactamase (assay without detergent); P00811; AID 485341, 2010; AmpC nitrocefin hydrolysis, absorbance 480 nm, 0.0001% Triton; hit rate 0.52% among 330,000; Potency, µM (doses to about 57.1 µM), actives largely listed as inhibitors; also: nearly all actives have a fitted effect of over 20% in size
Target sequence (P00811 whole entry, looked up): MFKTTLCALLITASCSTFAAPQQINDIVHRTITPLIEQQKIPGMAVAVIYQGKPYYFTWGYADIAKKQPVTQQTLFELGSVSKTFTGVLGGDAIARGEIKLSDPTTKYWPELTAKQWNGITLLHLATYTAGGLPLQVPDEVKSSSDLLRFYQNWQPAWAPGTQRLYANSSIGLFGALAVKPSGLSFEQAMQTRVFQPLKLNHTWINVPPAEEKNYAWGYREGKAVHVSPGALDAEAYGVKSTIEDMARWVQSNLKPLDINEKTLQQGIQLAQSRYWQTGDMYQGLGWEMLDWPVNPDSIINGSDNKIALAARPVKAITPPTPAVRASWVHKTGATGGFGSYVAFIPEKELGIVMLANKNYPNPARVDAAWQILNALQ
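AmpC (5.3 nM in the dispensed reagent) in 20 mM phosphate pH 7.0 with 0.01% (detergent screen) or 0.0001% Triton X-100 was preincubated with compounds for 15 min at room temperature. Nitrocefin was then added from an 800 uM solution, and hydrolysis was followed at 480 nm.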
AmpC detergent: qHTS Inhibitors of AmpC Beta-Lactamase (assay with detergent) | P00811 | AmpC hydrolysis of nitrocefin, absorbance 480 nm, 0.01% Triton | hit rate 0.041% among 370,000 | Potency, µM (highest dose often 114 µM), hits mostly inhibitors; also: nearly all actives have a fitted effect of over 25% in size
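20 mM phosphate pH 7.0 + 0.01% (detergent screen) or 0.0001% Triton X-100; 5.3 nM AmpC reagent; cpd preinc 15 min RT; nitrocefin (800 uM stock) to start; A480 q20 s × 4 min; Activity was normalised to no-enzyme and no-compound control wells.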
SARS PLP yeast: qHTS of Yeast-based Assay for SARS-CoV PLP. S. cerevisiae expressing SARS-CoV PLpro, growth rescue. Potency, µM (titrated, usually from 32.9 µM), usual class: activators. hit rate 0.19% among 330,000. AID 485353, 2010; calls by dose curve; also: nearly all actives have a fitted effect of over 55% in size
AMA1-RON2 inh: qHTS for Inhibitors of AMA1-RON; Towards Development of Antimalarial Drug Lead: Primary Screen | Plasmodium falciparum AMA1 (3D7) - RON2 peptide interaction | AlphaScreen AMA1-biotinylated RON2 peptide binding | Potency, µM (doses to about 58.2 µM), usual class: inhibitors | hit rate 0.2% among 360,000; also: nearly all actives have a fitted effect of over 45% in size
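AMA1 (3D7) with his tag at 25 nM final met compounds first, then biotinylated RON2 peptide at 25 nM; detection used donor plus acceptor beads, 10 µg/mL apiece, read by AlphaScreen after 30 min at room temperature.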
Vaccinia mCherry: qHTS for Stage-Specific Inhibitors of Vaccinia Orthopoxvirus: mCherry Reporter Primary qHTS; Vaccinia virus mCherry reporter infection, fluorescence; Potency, µM (series often up to 36.5 µM), usual class: inhibitors; hit rate 0.63% among 310,000; calls by dose curve; tested in A549 cells; also: nearly all actives have a fitted effect of over 35% in size
Numbers stand for hits; 0 = inactive; ? = inconclusive; - = not tested or not shown; ! = not confirmed by another sample; [ ] = dose if it differs, or a comment. This is a sample that favours compounds with a hit; in the whole collection about 1.4% have one here. Unless noted, calls follow the shape of the dose curve; as a rule, active = well fitted curve in the direction sought with a large enough effect; inconclusive = small, poorly fitted or top-dose-only effect, or another doubt; inactive = no such curve, though single readings can be large; an effect the other way counts as inactive or inconclusive.

SMILES | Vaccinia Venus | AmpC inh no detg | AmpC detergent | SARS PLP yeast | AMA1-RON2 inh | Vaccinia mCherry
Cn1c(SCC(=O)NCc2ccco2)nnc1-c1cccc(NC(=O)c2ccccc2)c1 | 0 | - | - | - | - | 0
CC(=O)c1cccc(NC(=O)c2c(F)c(F)c(F)c(F)c2F)c1 | 10µM | 0 | 0 | 0 | 0 | -
Cn1c(C(=O)N2CCOCC2)cc2c(=O)n3ccccc3nc21 | 0 | 0 | 0 | 0 | 0 | 0
COc1cc2c(cc1OC)/C(=C/c1ccc(N(C)C)cc1)C=C2 | 0 | - | - | - | - | 0
CCc1nn(CC(=O)Nc2c(C)cc(C)cc2C)c(=O)c2cc3sccc3n12 | 0 | - | 0 | - | - | 0
Cc1ccc(CSc2nnc3c(n2)OC2(Nc4ccccc4-3)C(=O)Nc3ccc(F)cc32)cc1 (stereo not drawn) | 0 | ? | 0 | 0 | 0 | 0
O=C(NCc1ccccc1)C(c1ccc(-c2ccccc2)cc1)N1CCN(C(=O)C2CCCO2)CC1 (stereo not drawn) | ? | - | - | - | 0 | 2.8µM
COc1cc(/C=N/NC(=O)c2ccc(F)cc2)ccc1OC(=O)c1ccco1 | 0 | 10µM | 0 | 0 | 0 | 0
CC1CN(CCCCN2C(=O)c3ccccc3C2=O)CC(C)O1 (stereo not drawn) | 0 | 0[11.4 µM] | 0 | 0 | 0 | 0
O=C1NC(=S)N/C1=C/c1cccc2ccccc12 | - | 0 | 0 | 0 | 0 | -
Cc1cnc2ccccc2c1/C=C/c1ccc(N)cc1 | 0 | - | - | - | - | 0
COC(=O)[C@@H]1C[C@@H](NC(=O)c2cccc3c(C)c(C)[nH]c23)CN1Cc1cccc2ccccc12 | 0 | - | - | - | - | 0
CCN(c1ccccc1)S(=O)(=O)c1ccc(OC)c(NC(=O)CCc2nc3ccccc3c(=O)[nH]2)c1 | 0 | 35µM | ? | 0 | 0 | 0
O=C(c1ccc(F)cc1)C(CN1CCOCC1)c1ccccc1 (stereo not drawn) | 13µM | 0 | 0 | 0 | 0 | 14µM
C[C@@H]1CCCCO[C@H](CN(C)Cc2ccc(C(F)(F)F)cc2)[C@H](C)CN([C@@H](C)CO)C(=O)c2cc(NC(=O)Cc3ccccc3)ccc2O1 | 11µM | - | - | - | 0 | ?
COc1cccc(/C=N/NC(=O)c2ccc3nc[nH]c3c2)c1O | 0 | 0 | 0 | 0 | 0 | ?
CCN(CC)CCCNc1nc2ccccc2c2nc(-c3ccncc3)nn12 | 11.2µM | 0 | 0 | 0 | 0 | ?
O=C(NCc1cccnc1)/C(=C\c1ccc(-c2ccc(Cl)c(Cl)c2)o1)S(=O)(=O)c1ccccc1 | 11.2µM | 0 | 0 | 0 | 0 | ?
Cc1nc2c(o1)C(=O)c1ccccc1C2=Nc1ccccc1 | 2.8µM | - | - | - | 0 | 2.5µM
Cc1onc(-c2c(Cl)cccc2Cl)c1C(=O)N[C@@H]1C(=O)N2[C@@H]1SC(C)(C)[C@@H]2C(=O)O | 0 | 0.1µM! | 0.045µM | 0 | 0 | 0
CC(=O)N1CCN(C(=O)c2cccc(S(=O)(=O)N3c4ccccc4CC3C)c2)CC1 (stereo not drawn) | 0 | 0 | - | 0 | 0 | 0
Cc1ccc(/C=C/C(=O)c2ccc(O)cc2)cc1 | 0 | 0 | 0 | 0 | 0 | 11.2µM
COc1ccc(CCNC(=O)c2nc(SCc3ccc(C)cc3)ncc2Cl)cc1OC | 0 | - | 0 | - | - | 0
COc1ccc(C(C)(C)C)cc1S(=O)(=O)N1CCC(C(N)=O)CC1 | 0 | 0 | 0 | 0 | 0 | 0
Cc1cccc(C(=O)Nc2cccc(NC(=O)c3ccccc3)c2)c1 | 0 | 22µM | 0 | 0 | 0 | 0
SMILES | Vaccinia Venus | AmpC inh no detg | AmpC detergent | SARS PLP yeast | AMA1-RON2 inh | Vaccinia mCherry
O=[N+]([O-])c1ccc(S(=O)(=O)N2CCn3cccc3C2c2ccccc2F)cc1 (stereo not drawn) | ? | - | 0 | - | - | 11µM
CN1CCC(NCCC(c2ccc(F)cc2)c2ccc(Cl)cc2)CC1 (stereo not drawn) | 11.2µM | 0 | 0 | 0 | 0 | ?
Cc1ccc(S(=O)(=O)/N=C2/C=C(Sc3ncn[nH]3)C(=O)c3ccccc32)cc1 | 7.1µM | 0 | 0 | 0 | 0 | 2.8µM
CCOC(=O)N1CCN(Cc2ccc3c(c2)CN(C(=O)c2cc(-c4ccccc4)on2)CCO3)CC1 | 0 | - | - | - | - | 0
O=C(NC[C@@H]1CCCN2CCCC[C@H]12)c1cnn(-c2nccc(-c3cc4ccccc4o3)n2)c1C1CC1 | 0 | - | - | - | - | 0
CN(CC(=O)Nc1ccc(Cl)c(C(F)(F)F)c1)C(=O)/C=C/c1ccco1 | 0 | 0 | 0 | 0 | 0 | ?
CCNc1nc(N2CCCN(C)CC2)nc2cc(OC)c(OC)cc12 | 0 | - | - | - | - | ?
CC12CCC3C(CCC4(O)CC(O)CCC34C=O)C1(O)CCC2C1=CC(=O)OC1 (stereo not drawn) | 1µM | - | - | - | 0 | ?
COCC1CCCN(Cc2ccc3c(c2)CN(C(=O)c2ccc(OC)nc2OC)CCO3)C1 (stereo not drawn) | 0 | - | - | - | - | 0
C/C(=N/Nc1ccccc1[N+](=O)[O-])c1ccc([N+](=O)[O-])cc1 | - | 0 | 0 | 0 | 0 | -
O=C(NCCc1ccccn1)c1cnn(-c2ncc3c(n2)-c2ccccc2CC3)c1C1CC1 | 0 | - | - | - | - | 0
COc1cc(C2c3cc4c(cc3CC3COC(=O)C32)OCO4)cc(OC)c1O (stereo not drawn) | ? | - | - | - | 0 | 0
O=C(Nc1cccn2ncnc12)C(F)(F)F | 0 | 0 | ? | 0 | 0 | 0
O=[N+]([O-])c1ccc(C=NN2CCNC2=S)o1 | 0 | - | - | - | 0 | 0
Cc1ccc(NS(=O)(=O)c2ccc3c(c2)NC(=O)CCS3)cc1C | 0.891µM | 0 | 0 | 0 | 0 | ?
C#CCOCCOCCOCCNc1nc(N2CCN(C(=O)CCCCCCCCCCNC(=O)Cn3cc(CCCCCN)nn3)CC2)nc(N2CCN(C(=O)CCCCCCCCCCNC(=O)[C@H]([C@@H](C)CC)n3cc(CCCCN=C(N)N)nn3)CC2)n1 | 5.6µM | 0 | 0 | 0 | ? | ?
O=C(CNC1CC1)Nc1cc(C(F)(F)F)ccc1Cl | - | 0 | 0 | 0 | 0 | -
COc1cc([C@@H]2c3cc4c(cc3C(O[C@@H]3O[C@@H]5COC(c6cccs6)O[C@H]5[C@H](O)[C@H]3O)C3COC(=O)[C@@H]32)OCO4)cc(OC)c1O (stereo partly drawn) | ? | - | - | - | - | 2µM
CCN1CCN(c2ccc(S(=O)(=O)N3CCCCC3)cc2NC(=O)c2ccc([N+](=O)[O-])o2)CC1 | 10µM | ? | ? | 0 | 0 | 4µM
O=C(NCc1nnc2n1CCN(Cc1ccc(C(F)(F)F)cc1)CC2)c1cccc(F)c1 | 0 | - | - | - | - | 0
CCOC(=O)C(NC(=O)CCl)(Nc1sc(C)c(CC)c1C#N)C(F)(F)F (stereo not drawn) | ? | 0 | 0 | 0 | 0 | 10µM
O=C1NC2C(O)C(O)C(O)C(O)C2c2cc3c(c(O)c21)OCO3 (stereo not drawn) | 0.28µM | - | - | - | 0 | 2.2µM
Cc1ccc2nc(SCC(=O)Nc3cccc(S(=O)(=O)N(C)C)c3)[nH]c2c1 | 0 | 0 | 0 | 0 | 0 | 0
